Here are results for 9 molecules from PubChem BioAssay (NCATS).

Several values for one entry are separate records, joined by “and”; a condition that tells them apart may be missing. Identical values can stand only once. Inconclusive results are not listed. Activity calls are given as the source filed them. Unless noted, calls follow the shape of the dose curve; as a rule, active = well fitted curve in the direction sought with a large enough effect; inconclusive = small, poorly fitted or top-dose-only effect, or another doubt; inactive = no such curve, though single readings can be large; an effect the other way counts as inactive or inconclusive. A value given as a limit tells only on which side of the number the result lay.

Experiment [1] in a line: Cell Viability - NIH 3T3 (AID 541).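 Also: plate controls were DMSO alone for no effect and tamoxifen positive control for full effect; nearly all actives have a fitted effect of over 25% in size.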 To be noted: NIH 3T3 cell viability, qHTS; activity change, negative = cytotoxicity: at 92.2 µM (top of the series). The method in brief: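 Mouse NIH 3T3 fibroblasts, 1000 cells/well, rested 5 hr at 37 °C, then exposed to compound for 40 hr at 37 °C in complete medium. Viability read as intracellular ATP by CellTiter-Glo luminescence; AC50 from Hill-equation fits of concentration-response data.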
(In qHTS, concentration-response curves come from the screen itself.)

Experiment [2] in a line: Cell Viability - LYMP2-025 (AID 976).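 Also: plate controls were DMSO only for no effect and tetraoctylammonium bromide control for full effect.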 The method in brief:
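Human lymphoblastoid LYMP2-025 cells, 2500/well, exposed 24 h at 37 C in complete medium in 1536-well qHTS. Viability as cellular ATP by CellTiter-Glo luminescence; AC50 from Hill fits of concentration-response data.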

The nature of experiment [3]: Cell Viability - LYMP2-010 (AID 981). Also: % is scaled to controls: 0 for no effect and ±100 for the full control effect; nearly all actives have a fitted effect of over 55% in size. The method in brief:
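Human lymphoblastoid LYMP2-010 cells (2500/well) treated 24 h at 37 C in complete medium; viability read as intracellular ATP by CellTiter-Glo luminescence. AC50 from Hill fits of concentration-response data; tetraoctylammonium bromide positive control.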

Experiment [4] deals with Bile acid receptor (Homo sapiens) (UniProt Q96RI1). The experiment can be described thus: qHTS assay for small molecule agonists of farnesoid X receptor signaling (AID 588527; calls by dose curve;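 also: 0% = vehicle basal and 100% = reference agonist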). To be noted: HEK293T FXR-UAS-bla, beta-lactamase ratio, 16 h; stronger effect = higher value. The method in brief:
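Quantitative HTS used FXR-UAS-bla HEK293T cells with 16 h compound incubation at 37 C. EC50 values came from concentration-response curves normalized to chenodeoxycholic acid.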

Experiment [5] concerns the target Peroxisome proliferator-activated receptor delta (Homo sapiens) (UniProt Q03181). Description: qHTS assay for small molecule agonists of peroxisome proliferator-activated receptor delta signaling (AID 588534; calls by dose curve;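 also: 0% = DMSO basal wells and 100% = positive control agonist at 10 µM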). The method in brief:
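Cells carrying a PPAR-delta beta-lactamase reporter were treated with compounds for 18 h at 37 °C in agonist mode. CCF4 fluorescence was read after 2 h; EC50 and efficacy from Hill fits.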

A short description of experiment [6]: qHTS assay for small molecule antagonists of peroxisome proliferator-activated receptor delta signaling (AID 588535; active = well fitted inhibition curve with a large enough effect in the signal ratio, with a control signal flat, not every such curve was filed as active; the % refers to the signal ratio;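 as to max response: cells co-treated with a PPAR-delta agonist as stimulator during compound exposure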). To be noted: HEK293T PPARd-UAS-bla, beta-lactamase FRET ratio, 18 h; 460 nm channel. The essentials: (§1)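 HEK293T PPAR-delta-UAS-bla cells, 4000/well, 2% charcoal/dextran FBS; 5 h 37 C; cpd titration; 18 h 37 C; CCF4 2 h RT; FI 460/530 nm; Hill fit → IC50, efficacy.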

Experiment [7] deals with Peroxisome proliferator-activated receptor delta (Homo sapiens) (UniProt Q03181). Described as above. The method in brief: as §1
Sequence of Peroxisome proliferator-activated receptor delta (Homo sapiens) (Q03181 whole entry, looked up): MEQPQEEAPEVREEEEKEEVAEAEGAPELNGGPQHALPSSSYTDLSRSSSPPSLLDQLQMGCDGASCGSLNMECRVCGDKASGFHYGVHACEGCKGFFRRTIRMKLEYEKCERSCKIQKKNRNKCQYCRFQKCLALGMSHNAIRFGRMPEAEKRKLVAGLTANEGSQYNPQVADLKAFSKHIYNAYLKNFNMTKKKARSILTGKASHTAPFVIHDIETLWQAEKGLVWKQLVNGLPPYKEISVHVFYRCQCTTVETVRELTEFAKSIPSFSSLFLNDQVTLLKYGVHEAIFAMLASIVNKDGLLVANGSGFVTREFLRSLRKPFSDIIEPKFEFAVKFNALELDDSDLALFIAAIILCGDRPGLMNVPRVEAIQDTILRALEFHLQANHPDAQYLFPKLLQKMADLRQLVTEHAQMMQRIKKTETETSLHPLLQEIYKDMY
Experiment [8] addresses Retinoic acid receptor RXR-alpha (Homo sapiens) (UniProt P19793). Description: qHTS assay for small molecule antagonists of retinoid X receptor alpha signaling (AID 588546; active = well fitted inhibition curve with a large enough effect in the signal ratio, with a control signal flat, not every such curve was filed as active; the % refers to the signal ratio; also: % is scaled to controls: 0 for no effect and ±100 for the full control effect). To be noted: HEK293T RXRa-UAS-bla, beta-lactamase ratio, antagonist mode. The essentials: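 Beta-lactamase reporter inhibition, read as CCF4 fluorescence ratio (ex 405, em 460/530 nm) after 2 h at RT. HEK293T UAS-bla cells, 2500/well, were stimulated with 9-cis-RA at 500 or 100 nM final alongside test compound for 18 h at 37 C.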

Experiment [9] addresses Thyroid hormone receptor beta (Homo sapiens) (UniProt P10828). The experiment can be described thus: qHTS assay for small molecule antagonists of thyroid hormone receptor beta signaling (AID 588547; active = well fitted inhibition curve with a large enough effect in the signal ratio, with a control signal flat, not every such curve was filed as active; the % refers to the signal ratio;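 also: cells stimulated with 0.4 nM T3 agonist during compound exposure; % is scaled to controls: 0 for no effect and ±100 for the full control effect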). To be noted: TR-UAS-bla HEK293, beta-lactamase ratio, antagonist mode, 18 h. The essentials:
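Inhibition of T3-driven (0.4nM final) beta-lactamase reporter activity was measured over 0.59 nM to 92 uM compound after 18 h at 37 C. The cells were GripTite HEK293 TR-UAS-bla in charcoal/dextran-stripped serum, with CCF4 ratio read-out and IC50 from Hill fits.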

Experiment [10] is described as follows: qHTS assay for small molecule agonists of the antioxidant response element (ARE) signaling pathway (AID 651741; active = well fitted activation curve with a large enough effect in the signal ratio; the % refers to the signal ratio; also: potency is read from the fitted curve at half-maximal effect; as to activation: % of control where 0% means no effect). The essentials:
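Quantitative HTS in HepG2 cells stably expressing an ARE-beta-lactamase reporter; 16 h compound exposure at 37 C, followed by 2 h room-temperature incubation with LiveBLAzer B/G FRET substrate and fluorescence measurement.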

Experiment [11] in a line: qHTS assay for small molecule disruptors of the mitochondrial membrane potential - 1 hr assay (AID 651754; calls by dose curve; also: nearly all actives have a fitted effect of over 35% in size; also: potency is read from the fitted curve at half-maximal effect). The method in brief: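 HepG2 cells, attached overnight, were exposed to compound for 1 hr at 37C, then stained 30 min with a potentiometric dye. Ratio of red aggregate (590nm) to green monomer (535nm) fluorescence reports membrane potential; collapse shifts signal toward green.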

The target of experiment [12] is Nuclear receptor ROR-gamma (Homo sapiens) (UniProt P51449). Description: qHTS assay for small molecule antagonists of the retinoid-related orphan receptor gamma (ROR-gamma) signaling pathway (AID 651802). Also: nearly all actives have a fitted effect of over 60% in size. Also: potency is read from the fitted curve at half-maximal effect. The method in brief: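 CHO cells with TET-inducible ROR-gamma and RORE-luciferase reporter, dosed then doxycycline-induced. After 16 h at 37C, One-Glo luminescence read; decreased signal indicates antagonism.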
Sequence of Nuclear receptor ROR-gamma (Homo sapiens) (P51449 whole entry, looked up): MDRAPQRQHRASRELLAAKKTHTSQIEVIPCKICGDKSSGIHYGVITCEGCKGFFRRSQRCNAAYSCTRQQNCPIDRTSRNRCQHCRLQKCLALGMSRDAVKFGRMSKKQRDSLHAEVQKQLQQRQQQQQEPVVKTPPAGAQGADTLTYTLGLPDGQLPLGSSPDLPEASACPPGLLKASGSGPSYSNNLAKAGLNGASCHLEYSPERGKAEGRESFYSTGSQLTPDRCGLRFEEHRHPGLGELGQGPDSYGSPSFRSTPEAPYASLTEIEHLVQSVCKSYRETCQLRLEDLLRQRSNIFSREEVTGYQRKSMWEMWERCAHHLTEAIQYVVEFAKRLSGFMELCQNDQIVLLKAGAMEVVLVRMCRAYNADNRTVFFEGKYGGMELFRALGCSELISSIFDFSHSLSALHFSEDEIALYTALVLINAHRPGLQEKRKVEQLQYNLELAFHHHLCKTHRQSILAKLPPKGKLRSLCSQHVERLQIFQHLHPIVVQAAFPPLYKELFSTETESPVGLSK

Experiment [13] can be described thus: qHTS assay for small molecule agonists of the antioxidant response element (ARE) signaling pathway measured by Nrf2-dependant transcriptional activity (AID 720636; active = well fitted curve in the direction sought with a large enough effect in the repeat runs; an effect the other way counts as inactive or inconclusive; also: potency is read from the fitted curve at half-maximal effect;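 as to activation: HepG2 cells with an ARE-driven luciferase reporter; % of control where 0% means no effect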). The method in brief:
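Cells: ARE-luc HepG2 with Nrf2-responsive luciferase. Medium contained 1% dialyzed FBS. Compound exposure lasted 16 hr at 37 C and 5% CO2, followed by ONE-Glo luciferase detection.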

A short description of experiment [14]: Cell Viability - MRC5 (AID 434; calls by dose curve;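 also: potency is read from the fitted curve at half-maximal effect; potency reflects cytotoxicity seen as loss of intracellular ATP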). To be noted: MRC5 lung fibroblast viability, qHTS. The method in brief:
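qHTS cytotoxicity in human lung fibroblast MRC5 cells; 40 hr treatment, 37 °C; cellular ATP by luciferase luminescence; DMSO = 0%, 100 uM tamoxifen = 100% inhibition; Hill-fit AC50.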

Experiment [15] is described as follows: Cell Viability - LYMP2-018 (AID 985).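 Also: compound exposure lasted 24 hr at 37 °C; plate controls were DMSO only for no effect and tetraoctylammonium bromide at 92 µM for full effect; nearly all actives have a fitted effect of over 50% in size.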 The essentials:
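Human lymphoblastoid LYMP2-018 cells, 2500/well, settled 5 hr at 37 C then exposed to compound 24 hr at 37 C; intracellular ATP measured by CellTiter-Glo luminescence. AC50 from Hill-equation concentration-response fits.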

Experiment [16] addresses Estrogen receptor (Homo sapiens) (UniProt P03372). Description: qHTS assay for small molecule antagonists of estrogen receptor alpha signaling (AID 588513; active = well fitted curve in the direction sought with a large enough effect in the signal ratio, with a control signal flat, not every such curve was filed as active; the % refers to the signal ratio; also: % is scaled to controls: 0 for no effect and ±100 for the full control effect). The essentials:
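ER-alpha-UAS-bla GripTite HEK 293 cells in medium with 2% charcoal/dextran-treated FBS were preincubated 4 h at 37 C, dosed with compound (1:2 titration), stimulated with 0.5nM 17-beta-estradiol for 18 h, then read by CCF4 beta-lactamase fluorescence.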

For experiment [17] the target is unchanged. Description: qHTS assay for small molecule agonists of estrogen receptor alpha signaling (AID 588514; calls by dose curve;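 also: 0% = vehicle only and 100% = reference agonist; nearly all actives have a fitted effect of over 70% in size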). The essentials:
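ER-alpha-UAS-bla GripTite HEK293 cells, 5000/well in 2% charcoal/dextran-stripped FBS medium, treated with compound titrations 18 h at 37 C. CCF4 beta-lactamase read by fluorescence after 2 h RT; normalised to 20 nM 17-beta-estradiol (100%) and DMSO (0%), Hill fit for EC50 and efficacy.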

Experiment [18] is described as follows: Cell Viability - N2a (AID 540).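 Also: plate controls were DMSO alone for no effect and tamoxifen control for full effect; nearly all actives have a fitted effect of over 45% in size.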 The settings on record: N2a mouse neuroblastoma cell viability; activity change, negative = cytotoxicity: at 92.2 µM (top of the series). The essentials:
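Mouse neuroblastoma N2a cells, 1500/well, exposed to compounds 40 h at 37 °C in complete medium. Viability measured as cellular ATP by CellTiter-Glo luminescence; AC50 from Hill fits of concentration-response.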

Experiment [19] addresses Peroxisome proliferator-activated receptor gamma (Homo sapiens) (UniProt P37231). The experiment can be described thus: qHTS assay for small molecule antagonists of peroxisome proliferator-activated receptor gamma signaling (AID 588537; active = well fitted inhibition curve with a large enough effect in the signal ratio, with a control signal flat, not every such curve was filed as active; the % refers to the signal ratio;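 also: reporter cells co-stimulated with 50 nM rosiglitazone agonist during compound treatment; % of control where 0% means no effect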). The method in brief: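 Antagonist mode, beta-lactamase reporter in HEK293; charcoal/dextran FBS 1%; 3000 cells/well, 37 C 6-6.5 h; cpd titration + rosiglitazone 50 nM final, 16 h 37 C; CCF4, 2 h RT; 460/530 nm; Hill fit → IC50, efficacy.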

Experiment [20] in a line: Cell Viability - LYMP2-022 (AID 987).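 Also: 0% = DMSO alone and full effect = tetraoctylammonium bromide at 92 µM; nearly all actives have a fitted effect of over 55% in size.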 The essentials:
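LYMP2-022 lymphoblastoid cells (2500/well, complete medium) were treated with compounds for 24 hours at 37 C; intracellular ATP was then read by CellTiter-Glo luminescence after 30 min at room temperature. AC50 values were derived from Hill-equation fits.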

Sequence of Bile acid receptor (Homo sapiens) (Q96RI1 whole entry, looked up): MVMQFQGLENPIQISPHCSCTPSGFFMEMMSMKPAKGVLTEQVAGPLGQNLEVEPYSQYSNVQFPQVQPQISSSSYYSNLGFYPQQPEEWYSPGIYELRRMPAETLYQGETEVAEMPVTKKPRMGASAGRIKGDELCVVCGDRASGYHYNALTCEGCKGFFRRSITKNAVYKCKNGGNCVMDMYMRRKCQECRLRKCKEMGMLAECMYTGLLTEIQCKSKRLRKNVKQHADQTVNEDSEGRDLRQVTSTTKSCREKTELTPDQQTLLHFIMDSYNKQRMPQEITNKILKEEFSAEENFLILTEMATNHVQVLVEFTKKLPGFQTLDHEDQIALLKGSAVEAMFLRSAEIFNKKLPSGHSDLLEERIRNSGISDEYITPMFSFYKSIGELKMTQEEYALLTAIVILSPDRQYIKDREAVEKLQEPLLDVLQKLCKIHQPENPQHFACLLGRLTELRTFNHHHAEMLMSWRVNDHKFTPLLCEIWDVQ
Sequence of Estrogen receptor (Homo sapiens) (P03372 whole entry, looked up): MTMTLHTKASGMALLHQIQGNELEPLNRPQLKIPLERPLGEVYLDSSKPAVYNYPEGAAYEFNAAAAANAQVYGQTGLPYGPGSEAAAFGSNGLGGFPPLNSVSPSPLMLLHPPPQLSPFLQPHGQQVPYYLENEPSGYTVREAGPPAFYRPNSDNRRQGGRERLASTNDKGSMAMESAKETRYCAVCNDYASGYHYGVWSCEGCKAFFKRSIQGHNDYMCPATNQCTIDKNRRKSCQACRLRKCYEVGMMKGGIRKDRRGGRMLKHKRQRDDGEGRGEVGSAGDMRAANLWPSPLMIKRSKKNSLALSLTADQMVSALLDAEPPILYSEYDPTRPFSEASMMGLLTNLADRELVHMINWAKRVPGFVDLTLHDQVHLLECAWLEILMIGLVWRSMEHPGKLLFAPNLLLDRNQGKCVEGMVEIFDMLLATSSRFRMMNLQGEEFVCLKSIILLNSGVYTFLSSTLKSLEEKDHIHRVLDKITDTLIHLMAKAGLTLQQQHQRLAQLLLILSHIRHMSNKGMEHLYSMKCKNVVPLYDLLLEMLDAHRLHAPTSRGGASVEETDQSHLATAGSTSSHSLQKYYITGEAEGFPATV
Sequence of Retinoic acid receptor RXR-alpha (Homo sapiens) (P19793 whole entry, looked up): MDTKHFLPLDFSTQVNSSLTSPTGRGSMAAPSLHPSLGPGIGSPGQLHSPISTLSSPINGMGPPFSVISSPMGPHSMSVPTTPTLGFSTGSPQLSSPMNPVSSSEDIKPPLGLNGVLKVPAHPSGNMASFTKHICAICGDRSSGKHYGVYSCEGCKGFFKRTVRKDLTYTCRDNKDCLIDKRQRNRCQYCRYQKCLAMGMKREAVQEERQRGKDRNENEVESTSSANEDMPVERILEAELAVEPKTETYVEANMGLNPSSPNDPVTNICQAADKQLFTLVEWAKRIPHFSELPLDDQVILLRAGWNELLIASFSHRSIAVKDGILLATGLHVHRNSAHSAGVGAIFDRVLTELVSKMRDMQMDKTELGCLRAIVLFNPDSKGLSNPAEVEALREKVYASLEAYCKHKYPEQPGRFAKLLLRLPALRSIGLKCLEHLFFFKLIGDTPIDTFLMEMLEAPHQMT
Sequence of Thyroid hormone receptor beta (Homo sapiens) (P10828 whole entry, looked up): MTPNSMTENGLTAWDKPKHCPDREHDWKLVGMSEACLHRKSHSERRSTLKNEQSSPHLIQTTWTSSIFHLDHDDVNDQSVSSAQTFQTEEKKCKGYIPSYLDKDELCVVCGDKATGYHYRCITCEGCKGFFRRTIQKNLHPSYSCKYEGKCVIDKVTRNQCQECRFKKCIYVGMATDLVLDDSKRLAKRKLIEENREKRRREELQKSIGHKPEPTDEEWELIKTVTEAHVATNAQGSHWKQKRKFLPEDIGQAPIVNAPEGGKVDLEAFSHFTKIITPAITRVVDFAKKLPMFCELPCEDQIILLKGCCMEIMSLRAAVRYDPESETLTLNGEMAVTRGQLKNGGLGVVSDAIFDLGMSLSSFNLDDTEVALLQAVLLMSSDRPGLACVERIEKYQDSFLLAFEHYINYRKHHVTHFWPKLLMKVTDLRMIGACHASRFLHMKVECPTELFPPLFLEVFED
Sequence of Peroxisome proliferator-activated receptor gamma (Homo sapiens) (P37231 whole entry, looked up): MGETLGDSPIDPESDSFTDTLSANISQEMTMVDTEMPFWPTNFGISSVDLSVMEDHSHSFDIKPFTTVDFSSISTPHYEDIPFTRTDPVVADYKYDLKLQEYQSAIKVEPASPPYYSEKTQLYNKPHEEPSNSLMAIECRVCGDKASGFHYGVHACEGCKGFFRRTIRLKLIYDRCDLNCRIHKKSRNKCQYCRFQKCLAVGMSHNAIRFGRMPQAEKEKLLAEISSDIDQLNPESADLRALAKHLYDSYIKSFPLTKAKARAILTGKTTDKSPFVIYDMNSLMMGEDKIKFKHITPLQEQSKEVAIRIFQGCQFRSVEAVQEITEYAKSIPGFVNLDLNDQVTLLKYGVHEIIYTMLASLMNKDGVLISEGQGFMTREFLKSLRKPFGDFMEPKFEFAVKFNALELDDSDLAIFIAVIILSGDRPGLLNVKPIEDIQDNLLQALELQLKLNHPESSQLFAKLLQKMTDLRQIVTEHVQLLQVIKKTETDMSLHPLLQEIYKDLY

As for `ClCCCCl`, the Potency result in [1], in [2], in experiment [3], in experiment [10], in experiment [11] and in experiment [12] was “inactive” throughout. Moreover, in [13], the Potency result was “inactive”. Further, the activation in experiment [4] is 1.98% (inactive). The molecule was classed as inactive in experiment [5] and in experiment [7]. In addition, the figures for the max response in [6] and in experiment [8] were 23.7% and 9.28% (inactive), respectively. In [9], the activity change % (negative = inhibition) is 17.8% (inactive).
On to `Nc1cc(Cl)ccc1O`, for which the Potency is > 92 µM (inactive) in [14], 10.6 µM (active) in experiment [10], 29.8 µM (active) in [11] and 21.1 µM (active) in experiment [13]. For the same molecule, the Potency result in experiment [15], in experiment [16], in experiment [17] and in [12] was “inactive” throughout. Besides, the outcome in experiment [5] and in experiment [7] was inactive. For the same molecule, the max response in [6] is -44.8%; in [8] it was -9.48% (inactive).
In the case of `Oc1cccc(Cl)c1`, the Potency entry in [18], in experiment [1], in experiment [3], in experiment [16], in [17] and in experiment [19] was “inactive” in each case. The Potency entry in experiment [11] and in experiment [12] was “inactive” in each case. Moreover, the activation in experiment [4] was 2.65% (inactive). Besides, in experiment [8], the max response is 4.02% (inactive).
For the molecule `CC(C)(C)OOC(=O)c1ccccc1`, the Potency in [14] was > 92 µM (inactive). Further, the activity change, negative = cytotoxicity in experiment [1] was -137% (active). The Potency entry in experiment [2], in experiment [3], in experiment [15], in experiment [10], in [11] and in experiment [12] was “inactive” in each case. Besides, in [13], the Potency result is “inactive”. The result in experiment [5] and in experiment [7] was inactive. Also, the max response in [6] is -0.545%; in experiment [8], 2.22% (inactive) and 6.61% (inactive). The activity change % (negative = inhibition) in experiment [9] is 11.4% (inactive).
Regarding `O=[N+]([O-])c1ccc(O)c([N+](=O)[O-])c1`, the Potency result in experiment [3], in experiment [20], in experiment [16] and in experiment [19] was “inactive” in each case. Moreover, the max response in experiment [8] was 9.93% (inactive). The figures for the Potency in experiment [10] and in experiment [12] were 66.8 µM (active) and 6.68 µM (active), respectively.
For `Cc1cc(N=Nc2ccccc2C)ccc1N`, the Potency entry in experiment [15], in experiment [20] and in experiment [12] was “inactive” each time. Also, the activation in [4] was -3.42% (inactive) and -2.58% (inactive). The result in experiment [5] and in [7] was inactive. For the same molecule, the max response in experiment [6] was -21.5%. The Potency in experiment [10] is 1.88 µM (active) and 4.86 µM (active).
For the molecule `C(CCOCC1CO1)COCC1CO1` (stereo not given), the Potency in experiment [14] is > 92 µM (inactive); in experiment [10] it was 66.8 µM (active). The Potency entry in experiment [18], in experiment [1], in experiment [2], in [16], in experiment [17] and in experiment [12] was “inactive” in each case. Besides, the Potency result in experiment [13] was “inactive”. In [4], the activation is -2.57% (inactive). In addition, the outcome in experiment [5] and in [7] was inactive. Moreover, the figures for the max response in experiment [6] and in experiment [8] were -10% and 15.6% (inactive), respectively.
In the case of `Cc1cccc(N)c1C`, in experiment [14], the Potency was > 92 µM (inactive). The Potency result in [18], in [2], in [3], in experiment [15], in [20] and in [16] was “inactive” each time. Besides, the Potency result in experiment [10], in experiment [11], in experiment [12] and in [13] was “inactive” each time. Further, the activation in experiment [4] is -3.96% (inactive). The result in experiment [5] was inactive. Besides, the max response in experiment [8] is 13.5% (inactive). The activity change % (negative = inhibition) in experiment [9] is 2.82% (inactive).
With `CC(C)(COCC1CO1)COCC1CO1` (stereo not given), the Potency in experiment [14] was > 92 µM (inactive). The Potency entry in [18], in [2], in experiment [3], in experiment [20], in [16] and in experiment [17] was “inactive” each time. Besides, in experiment [11], the Potency entry was “inactive”. The activation in experiment [4] is 1.49% (inactive). The max response is 0.207% in experiment [6] and 6.95% (inactive) in experiment [8]. Besides, in experiment [7], the molecule was classed as inactive.
